Assay results from PubChem BioAssay (NCATS).
Records with an inconclusive call do not appear. Entries that show only a call come without a potency. Active and inactive are the calls of the source. Calls follow the shape of the full dose curve.

Legend:
[1] = Cytotoxicity counterscreen for inhibitors of SARS-CoV-2 cell entry (AID 1645845); also: nearly all actives have a fitted effect of over 50% in size
Summary of the method: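 Expi293F/hACE2 cells seeded overnight; cpd pin-transferred in DMSO, 1 h preincubation, + media, 48 h 37 C 5% CO2; ATPLite 1step luminescence; normalized to cells and no cells.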

[2] = Primary qHTS to identify inhibitors of SARS-CoV-2 cell entry (AID 1645846); conditions: activity change, negative = inhibition: at 57.1 µM (top of the series) unless noted; also: nearly all actives have a fitted effect of over 45% in size; also: potency is read from the fitted curve at half-maximal effect
Summary of the method: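 HEK293 cells stably expressing human ACE2, pre-treated 1 h with compound, then infected with MLV particles pseudotyped with Wuhan-Hu-1 spike (C-terminal 19-aa truncation). Luciferase luminescence after 48 h at 37 °C, normalised to spike PP and bald PP.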

Q: With `O=c1[nH]cnc2c1ncn2[C@@H]1O[C@H](CO)[C@@H](O)[C@H]1O` as the compound, how does the Potency [1] read?
A: inactive

Q: And the Potency [2]?
A: inactive

Q: Which Potency [1] does the source give for `c1ccc(CN(CC2=NCCN2)c2ccccc2)cc1` here?
A: inactive

Q: What about the Potency [2] of the same compound?
A: inactive

Q: With `C[C@@H](O)[C@H](N)C(=O)O` as the compound, how does the Potency [1] read?
A: inactive

Q: And the activity change, negative = inhibition [2]?
A: 0.235% [at 27.1 µM]

Q: Which results are given for `CO/N=C(/C(=O)N[C@@H]1C(=O)N2C(C(=O)O)=C(Cn3nnc(C)n3)CS[C@H]12)c1csc(N)n1`?
A: Potency [1]: inactive; Potency [2]: inactive

Q: Which Potency [1] does the source give for `O=C1CC2(CCCC2)CC(=O)N1CCCCN1CCN(c2ncccn2)CC1` here?
A: inactive

Q: What about the activity change, negative = inhibition [2] of the same compound?
A: 0.863%

Q: What does the source list for `Cc1nc(C2CCCCC2)c(-c2ccc(S(N)(=O)=O)c(F)c2)o1`?
A: Potency [1]: inactive; Potency [2]: inactive

Q: Which Potency [1] does the source give for `C#C[C@]1(O)CC[C@H]2[C@@H]3CCC4=CC(=O)CC[C@@H]4[C@H]3CC[C@@]21C` here?
A: inactive

Q: And the activity change, negative = inhibition [2]?
A: 3.31%

Q: For `CCC1NC(=O)c2cc(S(N)(=O)=O)c(Cl)cc2N1` (configuration not stated), which Potency [1] is on record?
A: inactive

Q: And the activity change, negative = inhibition [2]?
A: -25.9%

Q: With `OC1C(O)C(O)C(O)C(O)C1O` (configuration not stated) as the compound, how does the Potency [1] read?
A: inactive

Q: And the activity change, negative = inhibition [2]?
A: -22.4%

Q: With `Cn1c(=O)c2c(ncn2CC2OCCO2)n(C)c1=O` as the compound, how does the Potency [1] read?
A: inactive

Q: And the activity change, negative = inhibition [2]?
A: -5.86%

Q: Which results are given for `CCN(CCCCOC(=O)c1ccc(OC)c(OC)c1)C(C)Cc1ccc(OC)cc1` (configuration not stated)?
A: Potency [1]: inactive; Potency [2]: 14.1 µM (active)

Q: With `C[N+]1(C)CCC(=C(c2ccccc2)c2ccccc2)CC1` as the compound, how does the Potency [1] read?
A: inactive

Q: What about the activity change, negative = inhibition [2] of the same compound?
A: -5.21%

Q: Which results are given for `CN(C)CC[C@@H](c1ccc(Cl)cc1)c1ccccn1`?
A: Potency [1]: inactive; activity change, negative = inhibition [2]: 0.546%

Q: For `C[C@H](N)C(=O)N[C@@H](C)C(=O)NC1[C@H]2CN(c3nc4c(cc3F)c(=O)c(C(=O)O)cn4-c3ccc(F)cc3F)C[C@@H]12` (some centres not stated), which Potency [1] is on record?
A: inactive

Q: What about the activity change, negative = inhibition [2] of the same compound?
A: -23%

Q: Which Potency [1] does the source give for `CCCn1cnc2c1c(=O)n(CCCCC(C)=O)c(=O)n2C` here?
A: inactive

Q: And the Potency [2]?
A: inactive

Q: For `CCc1oc2ccccc2c1C(=O)c1cc(Br)c(O)c(Br)c1`, which Potency [1] is on record?
A: inactive

Q: What about the activity change, negative = inhibition [2] of the same compound?
A: -14%

Q: Which results are given for `COc1ccc(CN(CCN(C)C)c2ncccn2)cc1`?
A: Potency [1]: inactive; activity change, negative = inhibition [2]: -19.5%

Q: Which results are given for `CC(=O)Oc1ccc2c(c1)CC[C@@H]1[C@@H]2CC[C@]2(C)[C@@H](O)CC[C@@H]12`?
A: Potency [1]: inactive; activity change, negative = inhibition [2]: -11%

Q: What does the source list for `CCOc1ccccc1C(N)=O`?
A: Potency [1]: inactive; Potency [2]: inactive

Q: With `C=CCCCCCCCCC(=O)O` as the compound, how does the Potency [1] read?
A: inactive

Q: And the Potency [2]?
A: inactive

Q: For `CCN(CC)CC(=O)Nc1c(C)cccc1C`, which Potency [1] is on record?
A: inactive

Q: What about the Potency [2] of the same compound?
A: inactive

Q: Which results are given for `COc1cc(NS(=O)(=O)c2ccc(N)cc2)ncn1`?
A: Potency [1]: inactive; Potency [2]: inactive

Q: Which Potency [1] does the source give for `NC(=O)C1(N2CCCCC2)CCN(CCCC(=O)c2ccc(F)cc2)CC1` here?
A: inactive

Q: And the activity change, negative = inhibition [2]?
A: 3.21%

Q: With `NC(=O)Cc1cccc(C(=O)c2ccccc2)c1N` as the compound, how does the Potency [1] read?
A: inactive

Q: What about the Potency [2] of the same compound?
A: inactive

Q: For `O=C1C(c2[nH]c3ccccc3c2O)=Nc2ccccc21`, which Potency [1] is on record?
A: inactive

Q: What about the activity change, negative = inhibition [2] of the same compound?
A: -0.955%

Q: Which Potency [1] does the source give for `CC(=O)[C@@]1(O)CC[C@H]2[C@@H]3C[C@H](C)C4=CC(=O)CC[C@]4(C)[C@H]3CC[C@@]21C` here?
A: inactive

Q: And the Potency [2]?
A: inactive

Q: What does the source list for `CN(C)C(=O)Oc1cccc([N+](C)(C)C)c1`?
A: Potency [1]: inactive; activity change, negative = inhibition [2]: -1.02%

Q: What does the source list for `O=C(NC1CCN(CCc2c[nH]c3ccccc23)CC1)c1ccccc1`?
A: Potency [1]: inactive; activity change, negative = inhibition [2]: -25.8%

Q: With `CCN1CCCC(OC(=O)C(c2ccccc2)c2ccccc2)C1` (configuration not stated) as the compound, how does the Potency [1] read?
A: inactive

Q: What about the activity change, negative = inhibition [2] of the same compound?
A: -0.255%

Q: Which Potency [1] does the source give for `COC(=O)C1=C(C)NC(C)=C(C(=O)OC)C1c1ccccc1[N+](=O)[O-]` here?
A: inactive

Q: And the activity change, negative = inhibition [2]?
A: -30.6%

Q: With `CCn1cc(C(=O)O)c(=O)c2cc(F)c(N3CCNCC3)nc21` as the compound, how does the Potency [1] read?
A: inactive

Q: And the Potency [2]?
A: inactive
